In PMC7862700, “An all-to-all approach to the identification of sequence-specific readers for epigenetic DNA modifications on cytosine”:

Experiments:
Assay in all cases: DAPPL (digital affinity profiling via proximity ligation, sequencing); 10 mM Tris-HCl pH 7.5, 50 mM NaCl, 1 mM DTT, 4% glycerol, room temperature, 30 min; GST-TFs on glutathione beads, 16-mer random dsDNA library, 0.1% formaldehyde crosslink after washing; high values mean tight binding
FEV = molecular target: T1, FEV (Homo sapiens, UniProt Q99581 1-238); settings: protein: recombinant; tags: N-terminal GST; dsDNA, one strand shown
T1 sequence: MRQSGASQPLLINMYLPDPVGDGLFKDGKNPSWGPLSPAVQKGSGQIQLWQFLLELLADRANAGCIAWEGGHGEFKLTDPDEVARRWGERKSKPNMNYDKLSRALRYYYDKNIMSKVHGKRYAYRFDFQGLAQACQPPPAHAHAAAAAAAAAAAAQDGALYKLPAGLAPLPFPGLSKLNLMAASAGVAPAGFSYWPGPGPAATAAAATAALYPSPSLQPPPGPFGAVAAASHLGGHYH
Outline: (§1)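 Each value of binding signal is a hexamer's read frequency for a factor divided by the same hexamer's frequency in the tag-only sample. Barcoded, bead-captured GST fusions of human transcription factors made in yeast were pooled with that sample and incubated with 200 nmole of a random double-stranded 16-mer DNA library in Tris/NaCl/DTT/glycerol buffer at room temperature for 30 min. Washing, 0.1% formaldehyde crosslinking, proximity ligation, PCR and Illumina NextSeq500 sequencing followed.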

ETV5 = ETV5 (Homo sapiens, UniProt P41161 1-510); settings: protein: recombinant; tags: N-terminal GST; dsDNA, one strand shown
Chain of ETV5 (P41161 whole entry): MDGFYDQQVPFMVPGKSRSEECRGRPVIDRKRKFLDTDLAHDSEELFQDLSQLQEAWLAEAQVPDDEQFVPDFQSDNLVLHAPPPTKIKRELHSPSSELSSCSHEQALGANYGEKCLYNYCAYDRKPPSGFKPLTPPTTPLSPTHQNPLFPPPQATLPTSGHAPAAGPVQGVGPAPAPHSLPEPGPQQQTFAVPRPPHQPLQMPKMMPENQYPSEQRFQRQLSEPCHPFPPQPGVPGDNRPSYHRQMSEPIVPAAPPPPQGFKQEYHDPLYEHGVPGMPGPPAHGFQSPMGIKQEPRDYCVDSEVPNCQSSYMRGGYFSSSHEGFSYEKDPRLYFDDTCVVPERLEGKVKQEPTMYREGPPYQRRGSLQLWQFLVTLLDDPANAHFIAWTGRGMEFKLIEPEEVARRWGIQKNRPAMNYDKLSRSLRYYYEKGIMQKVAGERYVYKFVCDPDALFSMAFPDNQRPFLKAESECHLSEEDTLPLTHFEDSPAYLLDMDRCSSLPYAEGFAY
Outline: as §1

HSF1 = HSF1 (Homo sapiens, UniProt Q00613 1-529); settings: protein: recombinant; tags: N-terminal GST; chain copies: 3; dsDNA, one strand shown
Chain of HSF1 (Q00613 whole entry): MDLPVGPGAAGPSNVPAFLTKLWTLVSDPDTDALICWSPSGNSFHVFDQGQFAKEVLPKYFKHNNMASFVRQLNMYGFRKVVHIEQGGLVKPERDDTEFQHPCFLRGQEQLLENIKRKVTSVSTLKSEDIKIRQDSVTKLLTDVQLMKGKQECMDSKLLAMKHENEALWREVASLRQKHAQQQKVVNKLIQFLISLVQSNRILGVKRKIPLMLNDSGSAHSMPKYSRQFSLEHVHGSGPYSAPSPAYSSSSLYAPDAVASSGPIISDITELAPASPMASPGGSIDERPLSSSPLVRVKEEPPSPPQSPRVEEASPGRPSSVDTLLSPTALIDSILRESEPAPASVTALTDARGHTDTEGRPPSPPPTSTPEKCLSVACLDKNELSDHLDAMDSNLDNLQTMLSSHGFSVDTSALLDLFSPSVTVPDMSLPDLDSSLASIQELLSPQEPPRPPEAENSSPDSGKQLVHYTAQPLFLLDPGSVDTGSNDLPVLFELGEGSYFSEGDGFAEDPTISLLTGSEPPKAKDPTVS
Outline: as §1

SPIC = molecular target: T2, SPIC (Homo sapiens, UniProt Q8N5J4 1-248); settings: protein: recombinant; tags: N-terminal GST; dsDNA, one strand shown
T2 sequence: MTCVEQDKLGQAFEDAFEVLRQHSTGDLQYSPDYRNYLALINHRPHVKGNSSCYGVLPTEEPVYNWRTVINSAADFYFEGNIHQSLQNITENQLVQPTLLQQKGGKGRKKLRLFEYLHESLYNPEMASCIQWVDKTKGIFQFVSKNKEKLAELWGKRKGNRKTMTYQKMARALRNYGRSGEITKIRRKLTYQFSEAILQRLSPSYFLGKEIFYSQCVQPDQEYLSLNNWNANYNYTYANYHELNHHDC
Outline: as §1

ELF4 = ELF4 (Homo sapiens, UniProt Q99607 1-663); settings: protein: recombinant; tags: N-terminal GST; dsDNA, one strand shown
Chain of ELF4 (Q99607 whole entry): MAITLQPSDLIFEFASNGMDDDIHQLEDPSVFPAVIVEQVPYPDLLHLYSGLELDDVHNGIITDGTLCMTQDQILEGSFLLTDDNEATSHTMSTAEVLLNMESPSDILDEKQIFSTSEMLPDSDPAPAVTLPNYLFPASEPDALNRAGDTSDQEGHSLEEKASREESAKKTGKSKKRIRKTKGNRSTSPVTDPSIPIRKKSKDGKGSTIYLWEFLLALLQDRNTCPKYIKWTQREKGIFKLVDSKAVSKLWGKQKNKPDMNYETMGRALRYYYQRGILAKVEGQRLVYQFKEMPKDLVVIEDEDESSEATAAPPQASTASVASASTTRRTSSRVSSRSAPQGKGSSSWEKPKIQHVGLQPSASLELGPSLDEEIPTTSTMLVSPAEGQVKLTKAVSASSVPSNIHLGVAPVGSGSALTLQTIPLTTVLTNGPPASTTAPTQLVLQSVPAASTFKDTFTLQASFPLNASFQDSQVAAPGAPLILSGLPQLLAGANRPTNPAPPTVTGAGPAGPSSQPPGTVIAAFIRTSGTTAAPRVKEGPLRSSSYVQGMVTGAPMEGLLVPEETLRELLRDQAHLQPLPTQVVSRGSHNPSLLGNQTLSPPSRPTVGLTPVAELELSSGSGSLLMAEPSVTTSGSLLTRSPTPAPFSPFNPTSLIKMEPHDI
Outline: as §1

ELK4 = molecular target: T3, ELK4 (Homo sapiens, UniProt P28324-2 1-405); settings: protein: recombinant; tags: N-terminal GST; dsDNA, one strand shown
T3 sequence: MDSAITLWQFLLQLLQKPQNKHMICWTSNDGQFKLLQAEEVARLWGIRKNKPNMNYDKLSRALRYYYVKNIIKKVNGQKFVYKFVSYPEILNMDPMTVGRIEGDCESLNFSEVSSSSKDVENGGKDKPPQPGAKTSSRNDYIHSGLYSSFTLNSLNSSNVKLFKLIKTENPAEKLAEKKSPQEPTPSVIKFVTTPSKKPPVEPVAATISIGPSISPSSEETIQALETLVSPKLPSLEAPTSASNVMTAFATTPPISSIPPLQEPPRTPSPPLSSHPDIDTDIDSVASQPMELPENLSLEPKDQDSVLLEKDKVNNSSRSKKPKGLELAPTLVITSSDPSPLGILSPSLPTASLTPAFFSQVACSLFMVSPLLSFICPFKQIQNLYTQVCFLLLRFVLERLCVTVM
Outline: as §1

ETV2 = molecular target: T4, ETV2 (Homo sapiens, UniProt O00321 1-342); settings: protein: recombinant; tags: N-terminal GST; dsDNA, one strand shown
T4 sequence: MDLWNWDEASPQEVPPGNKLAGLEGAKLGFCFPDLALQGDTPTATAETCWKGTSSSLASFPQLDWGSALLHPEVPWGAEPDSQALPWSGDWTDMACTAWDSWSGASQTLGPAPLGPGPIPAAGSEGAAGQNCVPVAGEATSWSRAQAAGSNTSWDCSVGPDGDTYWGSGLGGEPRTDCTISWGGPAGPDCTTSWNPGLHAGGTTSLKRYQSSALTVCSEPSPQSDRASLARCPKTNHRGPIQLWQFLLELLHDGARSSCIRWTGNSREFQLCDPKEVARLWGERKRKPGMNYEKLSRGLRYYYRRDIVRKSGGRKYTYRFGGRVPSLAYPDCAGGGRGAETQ
Outline: as §1

ELF3 = molecular target: T5, ELF3 (Homo sapiens, UniProt P78545 1-371); settings: protein: recombinant; tags: N-terminal GST; dsDNA, one strand shown
T5 sequence: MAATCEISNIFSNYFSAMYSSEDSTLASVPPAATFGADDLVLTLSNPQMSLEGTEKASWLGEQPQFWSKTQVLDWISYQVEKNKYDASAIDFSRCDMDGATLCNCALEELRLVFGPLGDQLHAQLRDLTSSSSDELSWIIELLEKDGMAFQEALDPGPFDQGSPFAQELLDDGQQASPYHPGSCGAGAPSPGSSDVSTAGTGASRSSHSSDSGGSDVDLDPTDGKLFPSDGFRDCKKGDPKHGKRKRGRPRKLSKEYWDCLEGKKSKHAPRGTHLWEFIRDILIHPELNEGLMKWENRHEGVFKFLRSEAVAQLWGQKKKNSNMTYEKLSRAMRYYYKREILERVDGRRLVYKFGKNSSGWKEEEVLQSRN
Outline: as §1

CRX = CRX (Homo sapiens, UniProt O43186 1-299); settings: protein: recombinant; tags: N-terminal GST; dsDNA, one strand shown
Chain of CRX (O43186 whole entry): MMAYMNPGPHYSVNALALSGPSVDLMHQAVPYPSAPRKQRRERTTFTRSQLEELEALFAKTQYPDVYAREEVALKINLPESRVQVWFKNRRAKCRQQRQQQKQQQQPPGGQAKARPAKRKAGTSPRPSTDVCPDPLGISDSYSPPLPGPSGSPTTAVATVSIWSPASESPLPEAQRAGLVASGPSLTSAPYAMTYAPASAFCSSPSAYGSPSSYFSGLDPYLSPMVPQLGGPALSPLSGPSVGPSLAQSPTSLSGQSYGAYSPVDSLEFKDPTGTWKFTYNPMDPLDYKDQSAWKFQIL
Outline: as §1

ETV1 = ETV1 (Homo sapiens, UniProt P50549 1-477); settings: protein: recombinant; tags: N-terminal GST; dsDNA, one strand shown
Chain of ETV1 (P50549 whole entry): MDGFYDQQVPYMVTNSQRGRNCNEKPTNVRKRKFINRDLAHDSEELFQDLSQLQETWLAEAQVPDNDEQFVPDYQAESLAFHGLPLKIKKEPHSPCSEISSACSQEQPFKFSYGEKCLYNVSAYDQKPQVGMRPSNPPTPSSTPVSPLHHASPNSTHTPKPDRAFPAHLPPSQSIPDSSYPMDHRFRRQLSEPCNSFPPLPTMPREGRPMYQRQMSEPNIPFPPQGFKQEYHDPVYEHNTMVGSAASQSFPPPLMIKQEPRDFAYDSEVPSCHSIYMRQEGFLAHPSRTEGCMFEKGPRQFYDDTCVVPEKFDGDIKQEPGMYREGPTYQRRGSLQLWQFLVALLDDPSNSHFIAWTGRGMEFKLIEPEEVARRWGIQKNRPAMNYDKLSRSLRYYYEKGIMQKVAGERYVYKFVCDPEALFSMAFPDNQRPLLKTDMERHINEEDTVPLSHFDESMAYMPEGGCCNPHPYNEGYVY
Outline: as §1

For CTCCTG, the binding signal (FEV) was 1.57 fold enrichment (6-mer frequency, TF over GST control), the binding signal (ETV5) was 1.71 fold enrichment (6-mer frequency, TF over GST control) and the binding signal (HSF1) was 1.52 fold enrichment (6-mer frequency, TF over GST control). For the same sequence, the binding signal (SPIC) was 1.37 fold enrichment (6-mer frequency, TF over GST control), the binding signal (ELF4) was 1.65 fold enrichment (6-mer frequency, TF over GST control) and the binding signal (ELK4) was 1.35 fold enrichment (6-mer frequency, TF over GST control). The binding signal (ETV2) was 1.62 fold enrichment (6-mer frequency, TF over GST control), the binding signal (ELF3) was 1.47 fold enrichment (6-mer frequency, TF over GST control) and the binding signal (CRX) was 1.46 fold enrichment (6-mer frequency, TF over GST control). For the same sequence, the binding signal (ETV1) was 1.79 fold enrichment (6-mer frequency, TF over GST control).
